Source: PubChem BioAssay (Tox21)
Inconclusive results are not listed. Active and inactive are the calls of the source. Unless noted, calls come from the whole dose curve; as a rule, active = well fitted curve in the direction sought with a large enough effect in the repeat runs; inconclusive = weak or mixed curves; inactive = no such curve, though single readings can be large; an effect the other way counts as inactive or inconclusive.

Assays:
[1] = qHTS assay to identify small molecule agonists of the vitamin D receptor (VDR) signaling pathway - cell viability counter screen (AID 743224); note: series mostly up to about 63 µM; nearly all actives have a fitted effect of over 50% in size
In short: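 VDR-bla cell line, quantitative HTS format; 16 h compound incubation (37C, 5% CO2); ATP-based CellTiter-Glo luminescence measured in the reporter assay wells.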

[2] = qHTS assay to identify small molecule antagonists of the vitamin D receptor (VDR) signaling pathway - cell viability counter screen (AID 743225); note: nearly all actives have a fitted effect of over 50% in size
In short: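 VDR-bla HEK 293T cells, 4 h pre-incubation at 37C, then compound plus 1-alpha,25-dihydroxyvitamin D3 (3 nM final) for 16 h. After the beta-lactamase FRET read, CellTiter-Glo was added to the same wells; luminescence after 30 min at room temperature.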

[3] = qHTS assay to identify small molecule agonists of the NFkB signaling pathway (AID 1159509; active = well fitted curve in the direction sought with a large enough effect in the signal ratio in the repeat runs, not every such curve was filed as active; the % refers to the signal ratio; note: series mostly up to about 61 µM)
In short: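 NFkB-bla ME-180 cells carry a beta-lactamase reporter under an NF-kB response element. They were plated overnight, then exposed to compounds for 5 h at 37 C. Read-out is LiveBLAzer FRET after 1.5 hr at room temperature (405 nm excitation; 460/530 nm emission).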

[4] = qHTS assay to identify small molecule agonists of the NFkB signaling pathway - cell viability counter screen (AID 1159515; calls by dose curve; note: series mostly up to about 61 µM; nearly all actives have a fitted effect of over 55% in size)
In short: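 Viability in NFkB-bla ME-180 cells was measured by CellTiter-Glo luminescence, 30 min room temperature, in wells already treated 5 hr with compounds and read for reporter FRET.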

[5] = qHTS assay to identify small molecule agonists of the endoplasmic reticulum stress response signaling pathway (AID 1159516; active = well fitted activation curve with a large enough effect in the signal ratio in the repeat runs, not every such curve was filed as active; the % refers to the signal ratio)
In short: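 ER stress element reporter (bla) in HeLa. 1,500 cells/well, overnight attachment; 5 hr compound; 2 hr RT substrate; dual-emission fluorescence.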

[6] = qHTS assay to identify small molecule agonists of the endoplasmic reticulum stress response signaling pathway - cell viability counter screen (AID 1159517; calls by dose curve;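 note: HeLa cells carrying an ER stress response element beta-lactamase reporter; series mostly up to about 61 µM; nearly all actives have a fitted effect of over 50% in size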)
In short: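 CellTiter-Glo was added to wells already read for beta-lactamase FRET, and luminescence was recorded 30 min later. Cells: ESRE-bla HeLa, 1,500 per well, compound exposure 5 hr at 37 C.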

[7] = qHTS assay to identify small molecule antagonists of the retinoid-related orphan receptor gamma (ROR-gamma) signaling pathway - cell viability counter screen (AID 1159520); note: nearly all actives have a fitted effect of over 50% in size
In short: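 Tet-on ROR gamma CHO cells (1,000/well) were plated 4 hr, given compounds in DMSO for 2 hr at 37 C, then induced with 1 uM final doxycycline for 16 hr. Viability was read as ATP by CellTiter-Glo luminescence after 30 min.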

[8] = target: Nuclear receptor ROR-gamma (Homo sapiens) (UniProt P51449); assay: qHTS assay to identify small molecule antagonists of the retinoid-related orphan receptor gamma (ROR-gamma) signaling pathway (AID 1159521)
In short: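 Tet-on RORγ CHO cells carrying a ROR response element–luciferase reporter were pretreated with compounds for 2 h, then induced with 1 uM (final) doxycycline hyclate for 16 h at 37 C. Antagonism was read as decreased ONE-Glo luminescence.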

[9] = qHTS assay to identify small molecule agonists of the AP-1 signaling pathway - cell viability counter screen (AID 1159525; calls by dose curve; note: nearly all actives have a fitted effect of over 55% in size)
In short: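 ME-180 AP-1-bla, 2500 cells/well, Opti-MEM + 0.5% dialyzed FBS; overnight 37 °C; cpd 15-pt titration, 5 h 37 °C; CellTiter-Glo 30 min RT; luminescence read; normalised to TOAB and DMSO controls.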

[10] = qHTS assay to identify small molecule agonists of the AP-1 signaling pathway (AID 1159526; calls by dose curve)
[11] = target: Retinoic acid receptor RXR-alpha (Homo sapiens) (UniProt P19793); assay: qHTS assay to identify small molecule agonists of the RXR signaling pathway (AID 1159527; calls by dose curve; note: nearly all actives have a fitted effect of over 35% in size)
In short: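 GeneBLAzer RXR-alpha-UAS-bla HEK 293T cells in medium with 2% charcoal-stripped FBS, pre-incubated 5 hr at 37 C, then exposed to compounds 16 hr. Beta-lactamase reporter read by FRET substrate, 2 hr room temperature, 460/530 nm emission.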

[12] = qHTS assay to identify small molecule agonists of the RXR signaling pathway - cell viability counter screen (AID 1159529)
In short: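 RXR-alpha-UAS-bla HEK 293T cells in medium with 2% charcoal-stripped FBS were preincubated 5 hr, then exposed to compounds for 16 hr at 37 C. Viability was read as CellTiter-Glo luminescence after 30 min at room temperature.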

[13] = qHTS assay to identify small molecule antagonists of the retinoid acid receptor (RAR) signaling pathway - cell viability counter screen (AID 1159551); note: nearly all actives have a fitted effect of over 35% in size
In short: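 Following overnight attachment, C3RL4 reporter cells received DMSO-dissolved compounds and then retinol (1 uM final). Six hours later at 37 C, ATP content was measured by CellTiter-Glo luminescence.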

[14] = qHTS assay to identify small molecule antagonists of the retinoic acid receptor (RAR) signaling pathway (AID 1159552; note: nearly all actives have a fitted effect of over 50% in size)
In short: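 RARE-luc C3RL4 cells; cpds + 1 uM (final) retinol, 6 hr, 37 C/5% CO2; luciferase reagent, 30 min RT, luminescence readout. Inhibitors of retinol-driven signal scored.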

[15] = qHTS assay to identify small molecule agonists of the retinoic acid receptor (RAR) signaling pathway (AID 1159553)
In short: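 Cell line C3RL4, RARE luciferase reporter. Treatment: compounds in DMSO, 6 hr, 37 C, 5% CO2, after overnight plating. Detection: luminescence, 30 min RT after reagent.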

Measured: Potency

Retinoic acid receptor RXR-alpha (Homo sapiens), sequence (P19793 whole entry, looked up): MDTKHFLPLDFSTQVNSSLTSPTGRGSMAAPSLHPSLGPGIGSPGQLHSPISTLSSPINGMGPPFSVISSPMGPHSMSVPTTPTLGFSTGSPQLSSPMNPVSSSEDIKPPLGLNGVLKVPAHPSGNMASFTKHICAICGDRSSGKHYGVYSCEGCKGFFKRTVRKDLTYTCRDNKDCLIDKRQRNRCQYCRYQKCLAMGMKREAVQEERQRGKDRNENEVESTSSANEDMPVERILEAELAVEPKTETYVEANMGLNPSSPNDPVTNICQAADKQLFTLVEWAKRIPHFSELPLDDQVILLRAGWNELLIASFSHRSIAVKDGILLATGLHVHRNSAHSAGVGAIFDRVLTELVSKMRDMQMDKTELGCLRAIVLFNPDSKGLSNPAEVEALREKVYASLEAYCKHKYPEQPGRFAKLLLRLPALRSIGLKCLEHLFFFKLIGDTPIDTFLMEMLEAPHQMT

C1OCOCO1
inactive: [1] | [2] | [3] | [4] | [5] | [6] | [7] | [8] | [9] | [10] | [11] | [12] | [13] | [14] | [15]

CC(C)OC(=O)c1ccccc1
inactive: [1] | [3] | [4] | [5] | [6] | [7] | [8] | [9] | [10] | [11] | [12] | [13] | [14] | [15]

Cc1ccc(C#N)cc1
inactive: [1] | [2] | [3] | [4] | [5] | [6] | [7] | [8] | [9] | [10] | [11] | [12] | [13] | [14] | [15]

OC1CCCCC1c1ccccc1 (configuration not stated)
inactive: [1] | [2] | [3] | [4] | [5] | [6] | [7] | [8] | [9] | [10] | [11] | [12] | [13] | [14] | [15]

NS(=O)(=O)c1ccccc1Cl
inactive: [1] | [2] | [3] | [4] | [5] | [6] | [7] | [8] | [9] | [10] | [11] | [12] | [13] | [14] | [15]

CC(=O)c1ccccc1O
inactive: [1] | [2] | [3] | [4] | [5] | [6] | [7] | [8] | [9] | [10] | [11] | [12] | [13] | [14] | [15]

CC(C)(O)C(=O)c1ccccc1
inactive: [1] | [2] | [3] | [4] | [5] | [6] | [7] | [8] | [9] | [10] | [11] | [12] | [13] | [14] | [15]

O=C(O)Cc1ccc(CCNS(=O)(=O)c2ccc(Cl)cc2)cc1
inactive: [1] | [3] | [4] | [5] | [6] | [7] | [8] | [9] | [10] | [11] | [12] | [13] | [14] | [15]

O=[N+]([O-])c1ccc(F)cc1F
inactive: [1] | [2] | [3] | [4] | [5] | [6] | [7] | [8] | [9] | [10] | [11] | [12] | [13] | [14] | [15]

COc1cc(C(=O)N2CCCCCCC2)cc(OC)c1OC
inactive: [1] | [2] | [3] | [4] | [5] | [6] | [7] | [8] | [9] | [10] | [11] | [12] | [13] | [14] | [15]

COc1ccc2c(c1)c(CC(=O)OCC(=O)O)c(C)n2C(=O)c1ccc(Cl)cc1
inactive: [1] | [2] | [3] | [4] | [5] | [6] | [7] | [8] | [9] | [10] | [11] | [12] | [13] | [14] | [15]

NC(CSCC(=O)O)C(=O)O (configuration not stated)
inactive: [1] | [2] | [3] | [4] | [5] | [6] | [7] | [8] | [9] | [10] | [11] | [12] | [13] | [14] | [15]

C1CN(CCOCCN2CCOCC2)CCO1
inactive: [1] | [2] | [3] | [4] | [5] | [6] | [7] | [8] | [9] | [10] | [11] | [12] | [13] | [14] | [15]

OCCCC1CCCCC1
inactive: [1] | [3] | [4] | [5] | [6] | [7] | [8] | [9] | [10] | [11] | [12] | [13] | [14] | [15]

CC1(C)CO[C@@H](CC(=O)O)CN1
inactive: [1] | [2] | [3] | [4] | [5] | [6] | [7] | [8] | [9] | [10] | [11] | [12] | [13] | [14] | [15]

CCOC(=O)CCC(C)=O
inactive: [1] | [2] | [3] | [4] | [5] | [6] | [7] | [8] | [9] | [10] | [11] | [12] | [13] | [14] | [15]

CCc1cccc2c(CCO)c[nH]c12
inactive: [1] | [2] | [3] | [4] | [5] | [6] | [7] | [8] | [9] | [10] | [11] | [12] | [13] | [14] | [15]

CCO[Si](CCC1CCC2OC2C1)(OCC)OCC (configuration not stated)
inactive: [1] | [2] | [3] | [4] | [5] | [6] | [7] | [8] | [9] | [10] | [11] | [12] | [13] | [14] | [15]

CCOc1ccc(C(=O)OCCN(CC)CC)cc1
inactive: [1] | [2] | [3] | [4] | [5] | [6] | [7] | [8] | [9] | [10] | [11] | [12] | [13] | [14] | [15]
